# In the library only some 0.68% were active in any assay of this set; here they are far more common.
# LmPK inhibitor = qHTS Assay for Inhibitors of Leishmania Mexicana Pyruvate Kinase (LmPK); purified LmPK, Kinase-Glo ATP luminescence, 1 h; Q27686; hit rate 0.37% among 290,000; Potency, µM (doses to about 57.5 µM), hits mostly inhibitors; AID 1721, 2009
# Target sequence (Q27686 whole entry, looked up): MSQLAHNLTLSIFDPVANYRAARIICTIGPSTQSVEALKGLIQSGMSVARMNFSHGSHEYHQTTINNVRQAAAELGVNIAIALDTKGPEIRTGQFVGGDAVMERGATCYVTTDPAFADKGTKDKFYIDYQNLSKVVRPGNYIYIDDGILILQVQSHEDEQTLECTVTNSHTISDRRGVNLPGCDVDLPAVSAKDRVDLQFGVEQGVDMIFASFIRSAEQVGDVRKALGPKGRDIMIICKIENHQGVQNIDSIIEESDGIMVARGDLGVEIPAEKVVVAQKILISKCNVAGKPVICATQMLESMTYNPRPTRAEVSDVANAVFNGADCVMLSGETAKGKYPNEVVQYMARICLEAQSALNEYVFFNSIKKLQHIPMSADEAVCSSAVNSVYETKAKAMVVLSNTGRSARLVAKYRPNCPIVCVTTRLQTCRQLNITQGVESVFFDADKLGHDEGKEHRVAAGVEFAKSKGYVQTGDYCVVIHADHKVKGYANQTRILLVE
#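 0.1 nM LmPK, 0.5 mM PEP, 0.1 mM ADP; 50 mM imidazole pH 7.2, 7 mM MgCl2, 50 mM KCl; 1 h RT. Kinase-Glo luminescence readout, normalized to no-enzyme (full inhibition) and uninhibited wells.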
# AMA1-RON2 inh = qHTS for Inhibitors of AMA1-RON; Towards Development of Antimalarial Drug Lead: Primary Screen. Plasmodium falciparum AMA1 (3D7) - RON2 peptide interaction. AlphaScreen AMA1-biotinylated RON2 peptide binding. Potency, µM (top dose mostly 58.2 µM), usual class: inhibitors. hit rate 0.2% among 360,000. AID 720542, 2013; further: nearly all actives have a fitted effect of over 45% in size
#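 AMA1 (3D7) with his tag at 25 nM final met compounds first, then biotinylated RON2 peptide at 25 nM; detection used donor plus acceptor beads, 10 µg/mL apiece, read by AlphaScreen after 30 min at room temperature.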
# RE007 growth inh = qHTS Assay for Inhibitors of the HIV-1 protein Vpr. S. pombe RE007 Vpr strain, BacTiter-Glo ATP luminescence, 24 h. Potency, µM (doses to about 92.2 µM), usual class: inhibitors. hit rate 0.21% among 360,000. AID 651644, 2012; active means well fitted falling curve with a large enough effect; inconclusive means small, poorly fitted or top-dose-only effect; inactive means no such curve, though single readings can be large or run the other way; further: nearly all actives have a fitted effect of over 50% in size
#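 Fission yeast RE007 carrying one integrated HIV-1 vpr copy, seeded at OD 0.01 in PMG+AL medium with 23 nL pinned compound. Grown 24 h at 30 degrees; viability read by BacTiter-Glo luminescence after 5 min.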
# TbPYK inhibitor = qHTS of Trypanosoma Brucei Inhibitors; TbPYK enzyme, Kinase-Glo Plus ATP luminescence, 45 min; Potency, µM (highest dose often 76.8 µM), actives largely listed as inhibitors; hit rate 0.12% among 410,000; AID 624173, 2012; further: nearly all actives have a fitted effect of over 50% in size
#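 Luminescence from Kinase-Glo Plus, added after a 45-minute room-temperature reaction, served as the end-point read-out. The enzyme and substrate were preincubated with compound before ADP (130 uM final) initiated turnover. Concentration-effect curves came from normalized qHTS data.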
# Hits are given with their value; - = inactive; ? = inconclusive; . = no result given; [ ] = remark or other dose. Unless noted, the call rests on the fitted dose curve; in most records, active means well fitted curve in the direction sought with a large enough effect; inconclusive means small, poorly fitted or top-dose-only effect, or another doubt; inactive means no such curve, though single readings can be large; an effect the other way counts as inactive or inconclusive.
SMILES,LmPK inhibitor,AMA1-RON2 inh,RE007 growth inh,TbPYK inhibitor
COCCOc1cc(NCc2ccccc2)c2ncn(C(C)C)c2c1,.,?,-,-
CCOC(=O)N=Nc1c(O)n(CC(=O)OC)c2ccccc12,-,-,-,-
Cc1cc(NC(=O)CSc2nnc(-c3ccco3)o2)no1,-,28µM,-,-
COCC(C)n1c(C)cc(C(=O)CSc2nnnn2C2CCCC2)c1C (stereo not given),.,-,-,-
CCCNC(=O)C1CCC(CNS(=O)(=O)c2ccc3c(c2)CC(C)N3C(C)=O)CC1 (stereo not given),-,-,-,-
CN(C)c1ccc(-c2csc(C(C)(O)c3ccc(F)c(F)c3)n2)cc1 (stereo not given),.,20µM,-[18.4 µM],-
NC(=S)NNc1ccc(Cl)c(Cl)c1,-,-,11µM,-
c1coc(-c2nc(-c3ccco3)c(-c3ccco3)nc2-c2ccco2)c1,-,9.5µM,-,-
NC1=C(Br)C(=O)c2ccccc2C1=O,-,-,11µM,-
Cc1cc[n+](-c2ccccc2)c2ccccc12,-,-,-,-
CCOC(=O)Cc1nnc(NC(=O)C23CC4CC(CC(C4)C2)C3)s1,-,-,-,-
COc1ccc(C(=O)Oc2cccc3cccnc23)cc1[N+](=O)[O-],-,-,63.1µM,-
Cc1ccccc1C(=O)N/N=C/c1ccc([N+](=O)[O-])s1,-,-,-,-
COc1ccc(C2CC(=O)N3CN(C4CCCCC4)CSC3=C2C#N)c(OC)c1 (stereo not given),.,.,.,17.8µM
S=c1[nH]nc(-c2ccc3ccccc3n2)n1-c1ccccc1Cl,28µM,-,-,-
CC1=C(C(=O)N2CCCCCC2)CC(CC(=O)NCCN2CCOCC2)C(=O)N1CCC1=CCCCC1 (stereo not given),.,-,.,.
NC(=NC1CCCCC1)c1ccc([N+](=O)[O-])cc1,-,-,-,-
O=C1NC(=S)SC1=Cc1ccc2c(c1)OCO2,.,-,-,-
CCOC(=O)C1=C(COC(=O)c2ccc(Cl)c(S(=O)(=O)N3CCOCC3)c2)NC(=O)NC1C (stereo not given),.,-,-,-
Cn1c(=O)c2c([nH]c(=S)n2CCCc2ccccc2)n(C)c1=O,-,-,-,2.51µM
COc1cccc(C2NC(=O)c3ccccc3O2)c1OCc1ccccc1F (stereo not given),-,-,-,-
O=C1/C(=C/c2cccs2)COc2ccccc21,14µM,-,?,-
O=C(Nc1ccc(OCc2ccccc2)cc1)Nc1ccccc1C(=O)NCCCN1CCOCC1,14µM,-,-,?
O=c1c2c3nc4ccccc4nc3n(/N=C/c3cccs3)c2ncn1-c1ccccc1,-,.,.,.
Cc1cc(C)c(Nc2cc(S(=O)(=O)O)c(N)c3c2C(=O)c2ccccc2C3=O)c(C)c1,?,28µM,.,?
SMILES,LmPK inhibitor,AMA1-RON2 inh,RE007 growth inh,TbPYK inhibitor
CCOC(=O)N=Nc1c2ccccc2c2nc3no[nH]c3nc12,-,-,5µM,-
Cc1cc(C)n(-c2nc3c(c(=O)[nH]c(=O)n3C)n2CC(O)COc2ccc(Cl)cc2Cl)n1 (stereo not given),-,-,-,-
COc1ccc(NC(=O)c2cc3c(=O)[nH]c4ccccc4c3n2C)cc1Cl,.,.,.,-
Cc1nc(Nc2nc3ccccc3o2)nc2c1CCC2,16µM,-,-,-
O=c1c(=NNc2ccccc2Cl)c(=O)c2ccccc12,16µM,-,-,-
CC(C1CC2CCC1C2)n1c(-c2ccco2)n[nH]c1=S (stereo not given),12.6µM,-,-,?
CCc1nnc(SCC(=O)N2CCCc3ccccc32)nc1CC,-,-,-,-
CC1(C)CC(=O)C2=C(C1)OC(N)=C(C#N)C2C#Cc1ccccc1 (stereo not given),-,-,5.6µM,-
COc1ccc(-c2nc(-c3ccncc3)no2)cc1,-,-,-,-
CC(c1ccccc1)C1C(C#N)=C(N)OC2=C1C(=O)CC(C)(C)C2 (stereo not given),-,-,-[3.69 µM],.
Cc1ccc(-c2nn(CCC(N)=O)c(=O)c3ccccc23)cc1,-,-,-,-
CNc1ccc2nc3ccccc3[n+](C)c2c1,-,?,?,?
CN(C)c1ccc2c(c1)C(=NO)c1ccccc1-2,.,25µM,-,-
CN(C)c1ccc(/C=C/C(=O)c2ccccc2O)cc1,-[11.5 µM],14µM,-,-
COc1ccc(NC(=O)CC2Sc3ncnn3C2=O)cc1 (stereo not given),-,-,?,-
CC1=CC(=O)C=CC1=Nc1ccc(N(C)C)cc1,.,3.98µM,-[18.4 µM],35.5µM
Cc1nn(CCc2n[nH]c(=S)n2-c2ccc(F)cc2)c(C)c1[N+](=O)[O-],?,-,-,10µM
Cn1c(=O)n(Cc2ccccc2Cl)c(=O)c2c1[nH]c(=S)n2C,-,-,-,7.94µM
Cc1cccc(C)c1Nc1nc2ccccc2o1,-,-,-,-
COc1ccc(/C=N/Nc2nccnc2Cl)c(OC)c1,10µM,-,-,-
O=C1C(=Cc2cccs2)Oc2ccccc21,.,-,-,-
Cn1c2ccccc2c2ccc3c(c21)C(=O)C=CC3=O,.,-,-,22.4µM
Nc1nc(-c2cccnc2)nn1C(=O)Cc1ccccc1,-,-,-,-
CCCCOC(=O)c1ccc(NC(=O)c2cnc3ccc(C)cn3c2=O)cc1,.,.,.,-
Cc1cc2c(SCC(=O)Nc3ccccc3O)ncnc2s1,.,-,-,-
SMILES,LmPK inhibitor,AMA1-RON2 inh,RE007 growth inh,TbPYK inhibitor
COc1ccc(C(=O)Oc2ccc(C)cc2)cc1S(=O)(=O)N1CCOCC1,.,-,-,-
N=C1/C(=C/c2coc3ccccc3c2=O)C(=O)N=C2SC(c3ccco3)=NN12,-,-,10µM,-
CCOC(=O)N1CCN(CCC(=O)c2ccc(Cl)cc2)CC1,-,-,31.6µM,-
CN(C)c1ccc(N=Nc2ccc(S(N)(=O)=O)cc2)cc1,-,-,-,-
Cc1ccc(C)c(S(=O)(=O)N2CCCOC2CNC(=O)C(=O)NCc2cccs2)c1 (stereo not given),-,-,-,-
Oc1c(Cl)cc(Cl)cc1C=Nc1cc(C(F)(F)F)ccc1N1CCc2ccccc2C1,16µM,-,.,?
Cc1ccc(Nc2nc3ccccc3c3nnc(C)n23)c(C)c1,.,.,.,-[15.4 µM]
Cc1nnc(NC(=O)c2oc3cc(C)c(C)cc3c2C)s1,-,.,.,.
CC1Cc2ccccc2N1Cc1ccc([N+](=O)[O-])cc1 (stereo not given),-,11.2µM,-,-
Clc1ccc(CN2CCN(c3ncccn3)CC2)c(Cl)c1,-,16µM,-,-
Brc1ccc(/C=N/Nc2ccccn2)cc1,-,-,-,-
